T cruzi growth-1: inhibitors of T. cruzi proliferation. T. cruzi beta-gal in NIH3T3, GalScreen luminescence, 90 h. inhibition, % at 8.34 µM. actives 5.9% (n = 77,000). AID 624255;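 active = mean inhibition above about 93%, with at least 55% of replicates each passing it, limit read from the data, passing the limit was not always enough; inconclusive = only one of those two conditions holds; inactive = neither condition holds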
C diff HTS: blocks growth of Clostridium difficile | Clostridium difficile clinical isolate growth, OD600, 24 h; stronger effect = lower value | growth activity, negative = inhibition, % at 16 µg/mL (by protocol) | actives 0.25% (n = 86,000) | AID 1259249;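 active = mean growth activity at or below -80% and every replicate also at or below -80%; inconclusive = mean at or below -80% but some replicate above -80%; inactive = mean growth activity above -80%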;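 note: 0% = DMSO wells and -100% = levofloxacin 16 µg/mL wells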
T cruzi growth-2: Trypanosoma cruzi proliferation inhibition; shares compounds with T cruzi growth-1; T. cruzi beta-gal in NIH3T3, GalScreen luminescence, 90 h; inhibition, % at 8.35 µM; actives 72% (n = 5,600); AID 651739;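 active = mean replicate inhibition above about 95% and at least 55% of replicates individually reaching it, limit read from the data; inconclusive = only one of the two criteria is met; inactive = neither criterion is met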
T cruzi growth-3: inhibitors of T. cruzi proliferation. shares compounds with T cruzi growth-1. T. cruzi beta-gal in NIH3T3, GalScreen luminescence, 90 h. inhibition, % at 2.09 µM. actives 21% (n = 5,600). AID 651740;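 active = mean inhibition above about 95%, with at least 55% of replicates also reaching it, limit read from the data; inconclusive = meets just one of the two conditions; inactive = meets neither condition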;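 note: plate controls were neutral control median for no effect and positive control median for full effect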
3T3 cytotox: cytotoxicity in mouse NIH/3T3 fibroblasts | actives 14% (n = 5,600) | cytotoxicity (signal decrease), % at 8.35 µM | shares compounds with T cruzi growth-1 | NIH/3T3 viability, CellTiter-Glo ATP luminescence, 90 h;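 active = mean signal decrease across replicates above about 35% based on untreated-well scatter, with enough replicates individually passing, limit read from the data; inconclusive = no rule stated though some were filed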;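 note: 0% = median of neutral control wells and 100% = median of positive control wells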
NIH3T3 tox 2: cytotoxicity in mouse NIH/3T3 fibroblasts | shares compounds with T cruzi growth-1 | NIH/3T3 viability, CellTiter-Glo ATP luminescence, 90 h | inhibition, % at 24.9 µM | actives 56% (n = 5,600) | AID 651744;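 active = mean loss of cell viability signal at or above a set limit, and enough replicates individually reaching it; inconclusive = meets only the mean limit or only the replicate share; inactive = meets neither condition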;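 note: 0% = median of neutral control wells and 100% = median of positive control wells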
* marks the source's active call; other numbers are inactive results; ? = inconclusive; . = no result shown. Many of the other results were omitted from the sample, so hits are more common in it than they were.

SMILES	T cruzi growth-1	C diff HTS	T cruzi growth-2	T cruzi growth-3	3T3 cytotox	NIH3T3 tox 2
CN(C)C(=O)c1ccc(-c2ccc3c(c2)[C@@H]2[C@@H](CCN2C(=O)c2ccccc2)[C@H](CO)N3)cc1	15	7	.	.	.	.
COc1ccc(CN(C)C[C@H]2OCCCC[C@H](C)Oc3ccc(NC(=O)Cc4ccccc4)cc3C(=O)N([C@H](C)CO)C[C@@H]2C)cc1	45	-1	.	.	.	.
C[C@@H]1CN([C@@H](C)CO)C(=O)c2cc(NS(=O)(=O)c3ccc(Cl)cc3)ccc2O[C@H]1CN(C)Cc1ccc(-c2ccccc2)cc1	109*	11	106*	80	-2	104*
C[C@H](O)C#Cc1cnc2c(c1)C(=O)N([C@H](C)CO)C[C@H](C)[C@H](CN(C)CC1CC1)O2	-79	8	.	.	.	.
C/C=C/c1ccc([C@@H]2[C@@H](CO)N(C(C)=O)C23CN(C(=O)c2ccncc2)C3)cc1	.	-2	.	.	.	.
C[C@H](CO)N1C[C@H](C)[C@H](CN(C)C)Oc2ccc(NS(=O)(=O)c3cn(C)cn3)cc2C1=O	-6	-1	.	.	.	.
COc1cccc(S(=O)(=O)N(C)C[C@@H]2Oc3ncc(C#CC(C)C)cc3C(=O)N([C@@H](C)CO)C[C@H]2C)c1	88	-5	.	.	.	.
C[C@@H]1CN([C@@H](C)CO)C(=O)Cc2cc(NC(=O)NC3CCCCC3)ccc2O[C@H]1CN(C)Cc1ccc(-c2ccccc2)cc1	-17	75	.	.	.	.
COCC(=O)N1C[C@@H]2[C@H](c3ccccc31)[C@@H](CO)N2C(=O)c1ccncc1	-42	0	.	.	.	.
CCc1cnc(N2[C@H](C#N)[C@H](c3ccc(-c4cccc(F)c4)cc3)[C@H]2CO)s1	105*	12	105*	93	10	26*
Cc1ccc(S(=O)(=O)N(C)C[C@@H]2OCCCC[C@H](C)Oc3ccc(NC(=O)Nc4ccc(C(F)(F)F)cc4)cc3C(=O)N([C@H](C)CO)C[C@@H]2C)cc1	.	0	.	.	.	.
Cc1ccc(-c2ccc3c(c2)O[C@H](CN(C)Cc2ccncc2)[C@@H](C)CN([C@@H](C)CO)S3(=O)=O)cc1	124*	-35	103*	104*	69*	103*
CCC(=O)NC[C@H]1[C@H](c2ccc(-c3ccccc3)cc2)[C@H](CO)N1C(=O)C1CC1	74	-4	.	.	.	.
C[C@@H]1CN([C@@H](C)CO)S(=O)(=O)c2ccc(C3=CCCC3)cc2O[C@H]1CN(C)Cc1ccccc1F	121*	13	101*	105*	30	104*
COc1cccc(-c2ccc([C@@H]3[C@H](CO)N4CCCCN(S(=O)(=O)c5cccs5)C[C@@H]34)cc2)c1	89	46	.	.	.	.
C[C@@H]1CN([C@@H](C)CO)C(=O)Cc2cc(NC(=O)Cn3cnnn3)ccc2O[C@H]1CN(C)CC1CCCCC1	51	-2	.	.	.	.
C[C@H](CO)N1C[C@H](C)[C@H](CN(C)Cc2ccccc2F)Oc2ncc(/C=C/c3ccccc3)cc2C1=O	95*	25	107*	77	17	60*
CCCC#Cc1ccc2c(c1)O[C@@H](CN(C)C(=O)Nc1ccccc1F)[C@@H](C)CN([C@H](C)CO)S2(=O)=O	.	-10	.	.	.	.
Cc1noc(C)c1S(=O)(=O)N(C)C[C@@H]1Oc2ccc(N(C)C)cc2CC(=O)N([C@H](C)CO)C[C@H]1C	-28	1	.	.	.	.
CC(C)c1cn(CC[C@@H]2CC[C@@H](NS(=O)(=O)c3ccccc3)[C@@H](CO)O2)nn1	8	-8	.	.	.	.
OC[C@@H]1[C@H](c2ccc(C#CC3(O)CCCC3)cc2)[C@H]2CN(Cc3cccnc3)CCCCN12	120*	0	107*	92	31	32*
C[C@@H]1CCCCO[C@@H](CN(C)C(=O)Nc2ccc(C(F)(F)F)cc2)[C@@H](C)CN([C@H](C)CO)C(=O)c2cc(NC(=O)c3ccccc3)ccc2O1	71	-1	.	.	.	.
C[C@H]1CN([C@@H](C)CO)C(=O)c2cc(C#Cc3ccccn3)cnc2O[C@H]1CN(C)Cc1ccccc1	55	-4	.	.	.	.
C[C@@H]1CN([C@@H](C)CO)C(=O)c2cc(NS(C)(=O)=O)ccc2O[C@@H](C)CCCCO[C@H]1CN(C)C(=O)c1ccncc1	18	1	.	.	.	.
Cc1noc(C)c1S(=O)(=O)Nc1ccc2c(c1)C(=O)N([C@H](C)CO)C[C@H](C)[C@H](CN(C)S(=O)(=O)c1cccs1)OCCCC[C@@H](C)O2	20	-7	.	.	.	.
SMILES	T cruzi growth-1	C diff HTS	T cruzi growth-2	T cruzi growth-3	3T3 cytotox	NIH3T3 tox 2
C/C=C/c1ccc([C@H]2[C@@H](CO)N3CCCCN(S(=O)(=O)c4ccccc4)C[C@@H]23)cc1	102*	2	100*	-16	4	2
O=C(c1ccccc1)N1CC[C@@H]2[C@@H](CO)Nc3ccc(-c4ccccc4F)cc3[C@@H]21	108*	-9	108*	79	8	?
O=C(C[C@@H]1CC[C@@H]2[C@H](COC[C@@H](O)CN2Cc2cccc(Cl)c2)O1)NCC1CCCCC1	125*	-2	?	30	7	3
N#Cc1cccc(-c2ccc([C@@H]3[C@H](CO)N4CCCCN(C(=O)Nc5ccccc5)C[C@@H]34)cc2)c1	98*	37	108*	88	36*	106*
CCc1csc(N2[C@@H](C#N)[C@@H](c3ccc(-c4cccc(F)c4)cc3)[C@@H]2CO)n1	100*	5	?	76	45*	82*
COc1cccc(C(=O)Nc2ccc3c(c2)C(=O)N(C)C[C@@H](OC)[C@H](C)CN(C(=O)C2CCCC2)[C@@H](C)CO3)c1	75	.	.	.	.	.
CC(C)NC(=O)Nc1ccc2c(c1)CC(=O)N([C@@H](C)CO)C[C@H](C)[C@@H](CN(C)C(=O)Nc1ccccc1)O2	17	-12	.	.	.	.
COCC(=O)Nc1ccc2c(c1)C(=O)N(C)C[C@@H](OC)[C@@H](C)CN(C(=O)CC1CC1)[C@H](C)CO2	20	.	.	.	.	.
C[C@H]1CN([C@@H](C)CO)S(=O)(=O)c2ccc(-c3ccccc3F)cc2O[C@@H]1CN(C)Cc1cncnc1	35	-7	.	.	.	.
CCC(=O)N1C[C@H]2[C@@H](c3ccccc31)[C@@H](CO)N2C(=O)Nc1ccccc1F	-34	-4	.	.	.	.
Cc1cccc(S(=O)(=O)N[C@@H]2CC[C@H](CCn3cc(-c4ccccn4)nn3)O[C@@H]2CO)c1	25	2	.	.	.	.
C[C@@H]1CCCCO[C@@H](CN(C)C(=O)Nc2ccc3c(c2)OCO3)[C@@H](C)CN([C@H](C)CO)C(=O)c2cc(NS(=O)(=O)c3ccc(Cl)cc3)ccc2O1	14	1	.	.	.	.
